According to paper PMC7862700, “An all-to-all approach to the identification of sequence-specific readers for epigenetic DNA modifications on cytosine”:

Columns and labels:
Test in all cases: DAPPL (digital affinity profiling via proximity ligation, sequencing); 10 mM Tris-HCl pH 7.5, 50 mM NaCl, 1 mM DTT, 4% glycerol, room temperature, 30 min; GST-TFs on glutathione beads, 16-mer random dsDNA library, 0.1% formaldehyde crosslink after washing; high values mean tight binding
[1] = biological target: T1, FEV (Homo sapiens, UniProt Q99581 1-238); details: protein: recombinant; tags: N-terminal GST; dsDNA, one strand shown
T1 sequence: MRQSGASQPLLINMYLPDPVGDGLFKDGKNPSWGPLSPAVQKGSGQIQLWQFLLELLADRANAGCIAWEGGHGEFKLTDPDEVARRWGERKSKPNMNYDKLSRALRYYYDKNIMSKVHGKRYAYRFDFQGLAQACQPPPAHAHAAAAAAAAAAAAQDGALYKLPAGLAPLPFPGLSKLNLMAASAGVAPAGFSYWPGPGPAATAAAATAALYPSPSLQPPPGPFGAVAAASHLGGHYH
Outline: (§1)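 Sequencing on an Illumina NextSeq500 followed washing, crosslinking with 0.1% formaldehyde, proximity ligation (BsaI/T4 ligase, 1 h, 37 °C) and PCR amplification of pools that had been incubated for 30 min at room temperature with 200 nmole of a random double-stranded 16-mer DNA library in Tris/NaCl/DTT/glycerol buffer. Each pool held DNA-barcoded human transcription factors, expressed in yeast as GST fusions and captured on glutathione beads, plus a tag-only sample. Binding signal is a hexamer's read frequency for a factor divided by its frequency in the tag-only sample.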

[2] = biological target: ETV5 (Homo sapiens, UniProt P41161 1-510); details: protein: recombinant; tags: N-terminal GST; dsDNA, one strand shown
Outline: as §1

[3] = biological target: HSF1 (Homo sapiens, UniProt Q00613 1-529); details: protein: recombinant; tags: N-terminal GST; chain copies: 3; dsDNA, one strand shown
Outline: as §1

[4] = biological target: T2, SPIC (Homo sapiens, UniProt Q8N5J4 1-248); details: protein: recombinant; tags: N-terminal GST; dsDNA, one strand shown
T2 sequence: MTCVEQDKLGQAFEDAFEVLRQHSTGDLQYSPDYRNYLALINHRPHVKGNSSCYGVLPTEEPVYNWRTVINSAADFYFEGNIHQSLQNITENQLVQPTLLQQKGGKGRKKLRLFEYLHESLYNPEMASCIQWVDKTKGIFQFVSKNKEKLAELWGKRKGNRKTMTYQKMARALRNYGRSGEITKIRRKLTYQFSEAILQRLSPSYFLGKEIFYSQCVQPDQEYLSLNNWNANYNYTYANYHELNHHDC
Outline: as §1

[5] = biological target: ELF4 (Homo sapiens, UniProt Q99607 1-663); details: protein: recombinant; tags: N-terminal GST; dsDNA, one strand shown
Outline: as §1

[6] = biological target: T3, ELK4 (Homo sapiens, UniProt P28324-2 1-405); details: protein: recombinant; tags: N-terminal GST; dsDNA, one strand shown
T3 sequence: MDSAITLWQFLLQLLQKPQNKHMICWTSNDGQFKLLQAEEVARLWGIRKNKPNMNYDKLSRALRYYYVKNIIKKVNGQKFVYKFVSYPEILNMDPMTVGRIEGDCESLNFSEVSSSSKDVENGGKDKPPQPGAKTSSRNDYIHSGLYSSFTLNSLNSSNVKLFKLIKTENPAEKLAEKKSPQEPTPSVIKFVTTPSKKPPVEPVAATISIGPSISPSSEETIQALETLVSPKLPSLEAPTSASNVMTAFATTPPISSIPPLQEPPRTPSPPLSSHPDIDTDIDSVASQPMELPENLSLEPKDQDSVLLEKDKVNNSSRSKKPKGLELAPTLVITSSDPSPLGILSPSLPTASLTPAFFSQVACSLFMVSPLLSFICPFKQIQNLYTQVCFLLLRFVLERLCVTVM
Outline: as §1

[7] = biological target: T4, ETV2 (Homo sapiens, UniProt O00321 1-342); details: protein: recombinant; tags: N-terminal GST; dsDNA, one strand shown
T4 sequence: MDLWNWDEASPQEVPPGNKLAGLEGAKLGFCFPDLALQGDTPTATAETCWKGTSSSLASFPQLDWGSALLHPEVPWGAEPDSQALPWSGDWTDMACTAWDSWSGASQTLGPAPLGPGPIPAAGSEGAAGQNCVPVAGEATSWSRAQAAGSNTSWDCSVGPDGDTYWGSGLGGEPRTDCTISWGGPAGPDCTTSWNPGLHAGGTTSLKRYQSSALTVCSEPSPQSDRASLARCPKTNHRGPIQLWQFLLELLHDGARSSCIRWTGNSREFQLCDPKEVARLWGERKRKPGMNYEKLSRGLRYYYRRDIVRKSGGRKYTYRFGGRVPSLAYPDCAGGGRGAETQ
Outline: as §1

[8] = biological target: T5, ELF3 (Homo sapiens, UniProt P78545 1-371); details: protein: recombinant; tags: N-terminal GST; dsDNA, one strand shown
T5 sequence: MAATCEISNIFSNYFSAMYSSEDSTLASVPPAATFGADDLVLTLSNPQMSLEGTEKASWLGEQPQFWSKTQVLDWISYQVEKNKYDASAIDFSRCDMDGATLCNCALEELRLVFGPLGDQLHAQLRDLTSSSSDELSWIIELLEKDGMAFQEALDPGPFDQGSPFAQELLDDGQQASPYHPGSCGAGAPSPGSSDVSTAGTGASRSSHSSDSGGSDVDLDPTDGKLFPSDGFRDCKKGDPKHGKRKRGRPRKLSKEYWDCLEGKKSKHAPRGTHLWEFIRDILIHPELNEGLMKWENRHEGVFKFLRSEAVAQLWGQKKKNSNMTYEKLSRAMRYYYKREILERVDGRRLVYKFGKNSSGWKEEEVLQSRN
Outline: as §1

[9] = biological target: CRX (Homo sapiens, UniProt O43186 1-299); details: protein: recombinant; tags: N-terminal GST; dsDNA, one strand shown
Outline: as §1

[10] = biological target: ETV1 (Homo sapiens, UniProt P50549 1-477); details: protein: recombinant; tags: N-terminal GST; dsDNA, one strand shown
Outline: as §1

[11] = biological target: T6, ERF (Homo sapiens, UniProt P50548 1-548); details: protein: recombinant; tags: N-terminal GST; dsDNA, one strand shown
T6 sequence: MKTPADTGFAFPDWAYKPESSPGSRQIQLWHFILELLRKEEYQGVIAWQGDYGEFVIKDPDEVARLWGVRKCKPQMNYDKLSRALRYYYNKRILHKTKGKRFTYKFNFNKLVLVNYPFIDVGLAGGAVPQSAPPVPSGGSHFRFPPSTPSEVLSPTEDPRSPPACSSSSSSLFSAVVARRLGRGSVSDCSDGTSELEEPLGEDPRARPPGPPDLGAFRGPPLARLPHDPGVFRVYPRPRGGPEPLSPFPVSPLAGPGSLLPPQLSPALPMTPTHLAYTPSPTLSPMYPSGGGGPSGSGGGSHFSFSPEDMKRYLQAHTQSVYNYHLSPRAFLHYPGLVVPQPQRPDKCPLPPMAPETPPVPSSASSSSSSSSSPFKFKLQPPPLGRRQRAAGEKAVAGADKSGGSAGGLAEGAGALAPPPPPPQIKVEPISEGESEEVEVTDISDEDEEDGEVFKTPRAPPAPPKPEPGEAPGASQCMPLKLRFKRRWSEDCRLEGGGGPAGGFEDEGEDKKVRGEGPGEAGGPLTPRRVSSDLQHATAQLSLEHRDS
Outline: as §1

[12] = biological target: T7, ETV3L (Homo sapiens, UniProt Q6ZN32 1-361); details: protein: recombinant; tags: N-terminal GST; dsDNA, one strand shown
T7 sequence: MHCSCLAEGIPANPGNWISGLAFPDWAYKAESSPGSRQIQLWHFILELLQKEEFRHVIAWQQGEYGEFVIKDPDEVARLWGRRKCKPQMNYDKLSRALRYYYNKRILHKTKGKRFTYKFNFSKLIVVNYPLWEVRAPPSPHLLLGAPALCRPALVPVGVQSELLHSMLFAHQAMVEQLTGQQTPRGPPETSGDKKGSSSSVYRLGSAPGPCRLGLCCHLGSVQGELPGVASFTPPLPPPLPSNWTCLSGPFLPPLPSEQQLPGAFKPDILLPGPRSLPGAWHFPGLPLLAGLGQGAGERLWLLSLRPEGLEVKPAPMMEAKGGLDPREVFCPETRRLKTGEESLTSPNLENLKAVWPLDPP
Outline: as §1

[13] = biological target: T8, ETS2 (Homo sapiens, UniProt P15036 1-469); details: protein: recombinant; tags: N-terminal GST; dsDNA, one strand shown
T8 sequence: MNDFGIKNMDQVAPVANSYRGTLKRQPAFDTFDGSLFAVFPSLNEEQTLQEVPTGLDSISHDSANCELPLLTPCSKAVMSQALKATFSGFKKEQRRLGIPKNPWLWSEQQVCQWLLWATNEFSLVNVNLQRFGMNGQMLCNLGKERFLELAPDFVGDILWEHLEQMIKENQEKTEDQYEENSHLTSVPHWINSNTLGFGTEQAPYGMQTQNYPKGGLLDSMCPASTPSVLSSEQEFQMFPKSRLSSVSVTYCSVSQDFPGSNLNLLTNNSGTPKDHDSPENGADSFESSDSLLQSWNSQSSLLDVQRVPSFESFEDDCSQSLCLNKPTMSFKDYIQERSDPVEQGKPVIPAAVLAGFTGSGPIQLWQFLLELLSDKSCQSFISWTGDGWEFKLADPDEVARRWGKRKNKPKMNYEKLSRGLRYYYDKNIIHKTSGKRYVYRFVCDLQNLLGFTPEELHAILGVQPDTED
Outline: as §1

[14] = biological target: T9, SPDEF (Homo sapiens, UniProt O95238 1-335); details: protein: recombinant; tags: N-terminal GST; dsDNA, one strand shown
T9 sequence: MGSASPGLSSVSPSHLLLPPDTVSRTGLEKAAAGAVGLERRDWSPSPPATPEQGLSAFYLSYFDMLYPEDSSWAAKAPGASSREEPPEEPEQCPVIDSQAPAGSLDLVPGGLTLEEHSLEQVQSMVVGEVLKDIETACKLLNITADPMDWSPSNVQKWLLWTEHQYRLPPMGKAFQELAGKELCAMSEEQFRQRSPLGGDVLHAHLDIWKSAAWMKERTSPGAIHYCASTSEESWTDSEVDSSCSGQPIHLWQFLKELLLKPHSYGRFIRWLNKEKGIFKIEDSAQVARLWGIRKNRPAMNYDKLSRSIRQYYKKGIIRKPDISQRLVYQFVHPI
Outline: as §1

[15] = biological target: T10, ETV7 (Homo sapiens, UniProt Q9Y603 1-341); details: protein: recombinant; tags: N-terminal GST; dsDNA, one strand shown
T10 sequence: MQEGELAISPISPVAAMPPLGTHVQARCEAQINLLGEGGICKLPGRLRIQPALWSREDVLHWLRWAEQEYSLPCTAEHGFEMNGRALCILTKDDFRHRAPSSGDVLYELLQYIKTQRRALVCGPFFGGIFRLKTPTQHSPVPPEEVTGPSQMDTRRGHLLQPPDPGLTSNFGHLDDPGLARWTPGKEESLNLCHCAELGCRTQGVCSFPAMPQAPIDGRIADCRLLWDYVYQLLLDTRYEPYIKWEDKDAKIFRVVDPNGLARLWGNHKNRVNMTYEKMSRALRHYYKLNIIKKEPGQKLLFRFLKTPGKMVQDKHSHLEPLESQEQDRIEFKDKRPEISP
Outline: as §1

[16] = biological target: T11, ELF5 (Homo sapiens, UniProt Q9UKW6-2 1-255); details: protein: recombinant; tags: N-terminal GST; dsDNA, one strand shown
T11 sequence: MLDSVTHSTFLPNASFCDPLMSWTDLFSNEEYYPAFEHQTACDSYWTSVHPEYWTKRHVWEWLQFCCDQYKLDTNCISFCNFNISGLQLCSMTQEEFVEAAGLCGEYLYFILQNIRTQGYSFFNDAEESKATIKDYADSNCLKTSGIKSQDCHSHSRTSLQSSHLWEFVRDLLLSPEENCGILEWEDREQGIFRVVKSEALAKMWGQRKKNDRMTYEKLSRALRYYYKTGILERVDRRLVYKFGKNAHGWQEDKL
Outline: as §1

[17] = biological target: T12, ETV3 (Homo sapiens, UniProt P41162-2 1-143); details: protein: recombinant; tags: N-terminal GST; dsDNA, one strand shown
T12 sequence: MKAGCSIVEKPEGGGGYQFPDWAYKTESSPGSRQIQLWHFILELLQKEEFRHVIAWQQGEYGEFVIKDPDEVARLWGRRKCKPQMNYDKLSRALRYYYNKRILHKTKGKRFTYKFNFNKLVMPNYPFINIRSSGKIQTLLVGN
Outline: as §1

[18] = biological target: ETV6 (Homo sapiens, UniProt P41212 1-452); details: protein: recombinant; tags: N-terminal GST; dsDNA, one strand shown
Outline: as §1

ELF4, sequence (Q99607 whole entry): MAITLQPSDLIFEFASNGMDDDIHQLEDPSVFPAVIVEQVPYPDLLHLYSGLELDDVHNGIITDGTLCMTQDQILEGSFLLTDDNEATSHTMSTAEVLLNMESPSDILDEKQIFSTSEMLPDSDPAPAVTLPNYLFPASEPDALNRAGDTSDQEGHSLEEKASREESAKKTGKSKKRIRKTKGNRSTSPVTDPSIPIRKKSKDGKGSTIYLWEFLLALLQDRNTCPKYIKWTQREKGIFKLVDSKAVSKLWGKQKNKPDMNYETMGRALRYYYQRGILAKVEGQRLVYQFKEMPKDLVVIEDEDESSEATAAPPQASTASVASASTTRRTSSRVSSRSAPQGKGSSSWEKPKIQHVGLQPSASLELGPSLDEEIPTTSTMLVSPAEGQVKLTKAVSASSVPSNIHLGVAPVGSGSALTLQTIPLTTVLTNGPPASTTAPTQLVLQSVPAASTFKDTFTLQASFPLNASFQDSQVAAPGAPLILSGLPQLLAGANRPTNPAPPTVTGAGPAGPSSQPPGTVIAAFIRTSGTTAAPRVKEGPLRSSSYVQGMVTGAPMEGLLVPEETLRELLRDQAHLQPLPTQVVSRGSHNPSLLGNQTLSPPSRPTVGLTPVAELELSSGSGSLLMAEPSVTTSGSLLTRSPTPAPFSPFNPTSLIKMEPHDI
ETV6, sequence (P41212 whole entry): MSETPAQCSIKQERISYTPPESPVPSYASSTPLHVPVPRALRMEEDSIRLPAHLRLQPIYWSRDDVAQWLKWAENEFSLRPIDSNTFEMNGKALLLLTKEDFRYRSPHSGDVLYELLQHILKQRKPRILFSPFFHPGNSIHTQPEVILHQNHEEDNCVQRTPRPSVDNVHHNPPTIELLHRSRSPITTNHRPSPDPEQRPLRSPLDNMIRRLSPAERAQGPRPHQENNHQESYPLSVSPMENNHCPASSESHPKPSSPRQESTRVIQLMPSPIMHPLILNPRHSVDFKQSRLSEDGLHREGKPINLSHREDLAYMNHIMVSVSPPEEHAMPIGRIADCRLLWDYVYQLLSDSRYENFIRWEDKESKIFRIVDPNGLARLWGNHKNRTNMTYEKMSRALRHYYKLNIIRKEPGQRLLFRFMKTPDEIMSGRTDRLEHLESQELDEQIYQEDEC
CRX, sequence (O43186 whole entry): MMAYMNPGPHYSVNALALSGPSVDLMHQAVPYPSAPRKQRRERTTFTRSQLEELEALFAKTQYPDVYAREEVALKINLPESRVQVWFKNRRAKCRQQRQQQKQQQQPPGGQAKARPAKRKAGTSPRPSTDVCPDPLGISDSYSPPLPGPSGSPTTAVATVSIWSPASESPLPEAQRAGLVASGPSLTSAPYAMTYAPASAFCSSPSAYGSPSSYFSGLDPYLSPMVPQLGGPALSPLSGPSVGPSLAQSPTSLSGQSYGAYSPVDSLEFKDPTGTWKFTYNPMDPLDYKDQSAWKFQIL
HSF1, sequence (Q00613 whole entry): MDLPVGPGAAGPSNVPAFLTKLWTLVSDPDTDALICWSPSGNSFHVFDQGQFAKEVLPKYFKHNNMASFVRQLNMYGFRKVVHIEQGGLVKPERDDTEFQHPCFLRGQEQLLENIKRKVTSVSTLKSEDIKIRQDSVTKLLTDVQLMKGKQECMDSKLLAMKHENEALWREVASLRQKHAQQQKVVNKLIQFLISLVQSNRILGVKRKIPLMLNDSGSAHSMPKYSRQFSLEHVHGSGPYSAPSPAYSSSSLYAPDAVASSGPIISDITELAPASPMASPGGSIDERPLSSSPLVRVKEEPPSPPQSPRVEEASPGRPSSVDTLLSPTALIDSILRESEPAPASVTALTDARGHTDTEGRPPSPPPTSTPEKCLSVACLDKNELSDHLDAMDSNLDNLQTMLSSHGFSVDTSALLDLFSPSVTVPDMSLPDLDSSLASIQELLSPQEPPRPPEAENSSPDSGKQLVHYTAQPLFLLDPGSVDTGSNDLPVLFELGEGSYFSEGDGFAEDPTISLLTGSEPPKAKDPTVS
ETV1, sequence (P50549 whole entry): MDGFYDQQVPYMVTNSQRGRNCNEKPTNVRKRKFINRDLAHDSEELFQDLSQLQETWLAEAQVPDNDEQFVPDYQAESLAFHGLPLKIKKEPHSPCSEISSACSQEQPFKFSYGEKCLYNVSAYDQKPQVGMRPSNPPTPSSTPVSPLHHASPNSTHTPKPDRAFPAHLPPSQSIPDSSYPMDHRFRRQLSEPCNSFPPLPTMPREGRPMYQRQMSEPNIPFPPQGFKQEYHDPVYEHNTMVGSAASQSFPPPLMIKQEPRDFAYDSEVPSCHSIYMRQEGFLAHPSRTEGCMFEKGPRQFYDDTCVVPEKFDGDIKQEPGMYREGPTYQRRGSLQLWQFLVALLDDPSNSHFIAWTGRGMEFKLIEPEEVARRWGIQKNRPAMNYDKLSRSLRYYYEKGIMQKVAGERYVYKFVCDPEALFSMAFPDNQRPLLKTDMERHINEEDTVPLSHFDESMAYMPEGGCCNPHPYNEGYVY
ETV5, sequence (P41161 whole entry): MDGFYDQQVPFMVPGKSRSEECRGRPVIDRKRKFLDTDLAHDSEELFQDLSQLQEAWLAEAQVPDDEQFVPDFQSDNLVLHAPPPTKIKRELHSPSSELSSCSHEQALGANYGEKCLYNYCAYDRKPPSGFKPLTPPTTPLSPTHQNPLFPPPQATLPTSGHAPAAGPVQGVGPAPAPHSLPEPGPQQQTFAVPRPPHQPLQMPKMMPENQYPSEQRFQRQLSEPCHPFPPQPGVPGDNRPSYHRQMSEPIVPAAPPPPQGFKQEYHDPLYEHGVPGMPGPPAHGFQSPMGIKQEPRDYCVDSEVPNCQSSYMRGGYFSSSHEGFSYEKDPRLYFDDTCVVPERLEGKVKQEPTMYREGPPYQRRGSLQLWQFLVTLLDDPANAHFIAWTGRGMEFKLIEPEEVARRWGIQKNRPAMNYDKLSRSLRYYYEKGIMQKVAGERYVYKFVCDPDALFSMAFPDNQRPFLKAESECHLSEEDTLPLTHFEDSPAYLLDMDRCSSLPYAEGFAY

## TTGCGG
[1]
  binding signal: 1.19 fold enrichment (6-mer frequency, TF over GST control)
[2]
  binding signal: 1.36 fold enrichment (6-mer frequency, TF over GST control)
[3]
  binding signal: 1.04 fold enrichment (6-mer frequency, TF over GST control)
[4]
  binding signal: 1.47 fold enrichment (6-mer frequency, TF over GST control)
[5]
  binding signal: 1.3 fold enrichment (6-mer frequency, TF over GST control)
[6]
  binding signal: 1.2 fold enrichment (6-mer frequency, TF over GST control)
[7]
  binding signal: 1.31 fold enrichment (6-mer frequency, TF over GST control)
[8]
  binding signal: 1.42 fold enrichment (6-mer frequency, TF over GST control)
[9]
  binding signal: 1.05 fold enrichment (6-mer frequency, TF over GST control)
[10]
  binding signal: 1.27 fold enrichment (6-mer frequency, TF over GST control)
[11]
  binding signal: 1.25 fold enrichment (6-mer frequency, TF over GST control)
[12]
  binding signal: 1.3 fold enrichment (6-mer frequency, TF over GST control)
[13]
  binding signal: 1.21 fold enrichment (6-mer frequency, TF over GST control)
[14]
  binding signal: 1.24 fold enrichment (6-mer frequency, TF over GST control)
[15]
  binding signal: 1.29 fold enrichment (6-mer frequency, TF over GST control)
[16]
  binding signal: 1.24 fold enrichment (6-mer frequency, TF over GST control)
[17]
  binding signal: 1.34 fold enrichment (6-mer frequency, TF over GST control)
[18]
  binding signal: 1.41 fold enrichment (6-mer frequency, TF over GST control)
